Details in all cases: mRNA level, 48 h; actives raise or lower the signal
Read-out in assay [1]: CFLAR gene, CFLAR (gene 8837)
Nature of the assay: LTEA_HepaRG_CFLAR: Life Technologies and Expression Analysis (LTEA) Assay for CFLAR gene using HepaRG (AID 2283455). The gist of the method:
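HepaRG cells were plated for 48 h, switched to serum-free induction medium, then exposed in duplicate for 48 h to 8 concentrations (top 100 uM, half-log steps, 0.5% DMSO). CFLAR mRNA was measured by qRT-PCR, normalized to ACTB, GAPDH and POLR2A.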

Read-out in assay [2]: Forkhead box O1 (FOXO1), FOXO1 (gene 2308)
Put plainly: LTEA_HepaRG_FOXO1: Life Technologies and Expression Analysis (LTEA) Assay for Forkhead box O1 (FOXO1) using HepaRG (AID 2283456). A digest of the protocol:
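Differentiated human HepaRG cells in serum-free induction medium were exposed in duplicate for 48 h to eight half-log concentrations (top 100 uM, 0.5% DMSO). FOXO1 mRNA was measured by TaqMan qRT-PCR, normalised to ACTB, GAPDH and POLR2A, and fitted bidirectionally against DMSO.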

Read-out in assay [3]: growth arrest and DNA damage 45 (GADD45A), GADD45A (gene 1647)
Nature of the assay: LTEA_HepaRG_GADD45A: Life Technologies and Expression Analysis (LTEA) Assay for growth arrest and DNA damage 45 (GADD45A) using HepaRG (AID 2283458). A digest of the protocol: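 Differentiated HepaRG cells exposed 48 h in serum-free induction medium to 8 concentrations, top 100 uM in half-log steps, 0.5% DMSO. GADD45A mRNA quantified by qRT-PCR, normalized to ACTB, GAPDH and POLR2A; bidirectional fit versus DMSO.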

Read-out in assay [4]: Forkhead box O3 (FOXO3), FOXO3 (gene 2309)
Put plainly: LTEA_HepaRG_FOXO3: Life Technologies and Expression Analysis (LTEA) Assay for Forkhead box O3 (FOXO3) using HepaRG (AID 2283459). The gist of the method: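 Differentiated human HepaRG cells in serum-free induction medium were exposed in duplicate for 48 h to eight half-log concentrations up to 100 uM in 0.5% DMSO. FOXO3 mRNA was quantified by qRT-PCR, normalized to ACTB, GAPDH and POLR2A, with bidirectional fitting versus DMSO.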

Read-out in assay [5]: ABC Transporter (ABCB1), ABCB1 (gene 5243)
Put plainly: LTEA_HepaRG_ABCB1: Life Technologies and Expression Analysis (LTEA) Assay for ABC Transporter (ABCB1) using HepaRG (AID 2283460). The gist of the method:
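Differentiated human HepaRG cells, plated 48 h then switched to serum-free induction medium, were exposed in duplicate to eight half-log concentrations up to 100 uM in 0.5% DMSO for 48 h. ABCB1 mRNA was measured by TaqMan qRT-PCR, normalized to ACTB/GAPDH/POLR2A.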

Read-out in assay [6]: growth arrest and DNA damage 45 (GADD45B), GADD45B (gene 4616)
Put plainly: LTEA_HepaRG_GADD45B: Life Technologies and Expression Analysis (LTEA) Assay for growth arrest and DNA damage 45 (GADD45B) using HepaRG (AID 2283461). The gist of the method:
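Human HepaRG monolayers receive chemicals for 48 h at eight half-log concentrations, highest 100 uM, in 0.5% DMSO. Expression is measured by TaqMan qRT-PCR and normalized to ACTB, GAPDH and POLR2A.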

Read-out in assay [7]: ABC Transporter (ABCC3), ABCC3 (gene 8714)
Put plainly: LTEA_HepaRG_ABCC3: Life Technologies and Expression Analysis (LTEA) Assay for ABC Transporter (ABCC3) using HepaRG (AID 2283462). The gist of the method:
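Transcriptional change of ABCC3 in HepaRG after 48 h treatment, determined by qRT-PCR normalized to endogenous controls. Concentrations spanned eight half-log steps to 100 uM in 0.5% DMSO.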

Read-out in assay [8]: ABC Transporter (ABCB11), ABCB11 (gene 8647)
Nature of the assay: LTEA_HepaRG_ABCB11: Life Technologies and Expression Analysis (LTEA) Assay for ABC Transporter (ABCB11) using HepaRG (AID 2283463). The gist of the method: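 Differentiated human HepaRG cells were exposed for 48 h in serum-free induction medium to eight half-log concentrations up to 100 uM in 0.5% DMSO. ABCB11 mRNA was quantified by qRT-PCR, normalized to ACTB, GAPDH and POLR2A, and fitted bidirectionally versus DMSO.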

Read-out in assay [9]: ABC Transporter (ABCC2), ABCC2 (gene 1244)
Put plainly: LTEA_HepaRG_ABCC2: Life Technologies and Expression Analysis (LTEA) Assay for ABC Transporter (ABCC2) using HepaRG (AID 2283464). A digest of the protocol:
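After plating and 48 h culture, HepaRG medium is replaced with serum-free induction medium and chemicals are added (8 concentrations, max 100 uM, 0.5% DMSO) for 48 h. Total RNA then undergoes qRT-PCR for ABCC2 with housekeeping normalization.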

Read-out in assay [10]: Broad substrate specificity ATP-binding cassette transporter ABCG2 (Homo sapiens) (UniProt Q9UNQ0)
Put plainly: LTEA_HepaRG_ABCG2: Life Technologies and Expression Analysis (LTEA) Assay for ABC Transporter (ABCG2) using HepaRG (AID 2283465). A digest of the protocol: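 Differentiated HepaRG cells in serum-free induction medium were exposed for 48 h, in duplicate, to eight half-log concentrations up to 100 uM in 0.5% DMSO. ABCG2 mRNA was measured by TaqMan qRT-PCR, normalized to ACTB, GAPDH and POLR2A, and fitted bidirectionally versus DMSO.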

Read-out in assay [11]: ATP-citrate lyase (ACLY), ACLY (gene 47)
Put plainly: LTEA_HepaRG_ACLY: Life Technologies and Expression Analysis (LTEA) Assay for ATP-citrate lyase (ACLY) using HepaRG (AID 2283466). The gist of the method:
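Differentiated human HepaRG cells in serum-free induction medium exposed 48 h, in duplicate, to eight half-log concentrations from 100 uM top in 0.5% DMSO; ACLY mRNA measured by qRT-PCR, normalized to ACTB, GAPDH, POLR2A, fitted bidirectionally versus DMSO.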

Read-out in assay [12]: Peroxisomal acyl-coenzyme A oxidase 1 (ACOX1) gene, ACOX1 (gene 51)
Put plainly: LTEA_HepaRG_ACOX1: Life Technologies and Expression Analysis (LTEA) Assay for Peroxisomal acyl-coenzyme A oxidase 1 (ACOX1) gene using HepaRG (AID 2283467). A digest of the protocol: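 Differentiated human HepaRG cells were exposed in duplicate for 48 h in serum-free induction medium to eight half-log concentrations up to 100 uM in 0.5% DMSO. ACOX1 mRNA was then quantified by TaqMan qRT-PCR, normalized to ACTB, GAPDH and POLR2A.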

Read-out in assay [13]: Alkaline Phosphatase, Placental (ALPP) gene, ALPP (gene 250)
Nature of the assay: LTEA_HepaRG_ALPP: Life Technologies and Expression Analysis (LTEA) Assay for Alkaline Phosphatase, Placental (ALPP) gene using HepaRG (AID 2283468). A digest of the protocol: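 Using human liver HepaRG cells, chemicals are tested in duplicate over 48 h at half-log concentrations topping at 100 uM; phenobarbital 1 mM serves as induction control. ALPP mRNA change by qRT-PCR, bidirectional fit against vehicle.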

Read-out in assay [14]: Bcl-2 (BAD) gene, BAD (gene 572)
Put plainly: LTEA_HepaRG_BAD: Life Technologies and Expression Analysis (LTEA) Assay for Bcl-2 (BAD) gene using HepaRG (AID 2283469). The gist of the method: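 Differentiated human HepaRG cells in serum-free induction medium were exposed in duplicate for 48 h to eight concentrations (top 100 uM, half-log steps, 0.5% DMSO). BAD mRNA was quantified by qRT-PCR normalised to ACTB, GAPDH and POLR2A, with bidirectional fitting versus DMSO.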

Read-out in assay [15]: Bcl-2 (BAX) gene, BAX (gene 581)
Put plainly: LTEA_HepaRG_BAX: Life Technologies and Expression Analysis (LTEA) Assay for Bcl-2 (BAX) gene using HepaRG (AID 2283470). A digest of the protocol:
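Differentiated HepaRG cells exposed 48 h in serum-free induction medium, eight half-log concentrations from 100 uM, in duplicate, 0.5% DMSO vehicle. BAX mRNA by TaqMan qRT-PCR, normalised to ACTB, GAPDH and POLR2A.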

Read-out in assay [16]: Alpha-fetoprotein (AFP) gene, AFP (gene 174)
Put plainly: LTEA_HepaRG_AFP: Life Technologies and Expression Analysis (LTEA) Assay for Alpha-fetoprotein (AFP) gene using HepaRG (AID 2283472). The gist of the method:
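Differentiated human HepaRG cells exposed 48 h in serum-free induction medium, 8-point half-log series from 100 uM in 0.5% DMSO, duplicate. AFP mRNA by qRT-PCR, normalized to ACTB, GAPDH, POLR2A; bidirectional fit vs DMSO.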

Read-out in assay [17]: BCL2L11 (gene 10018)
Put plainly: LTEA_HepaRG_BCL2L11: Life Technologies and Expression Analysis (LTEA) Assay for Bcl-2 (BCL2L11) gene using HepaRG (AID 2283473). A digest of the protocol:
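Human hepatic HepaRG cultures are treated 48 h with test chemicals (maximum 100 uM, 0.5% DMSO vehicle). Expression of BCL2L11 is measured by qRT-PCR against ACTB, GAPDH and POLR2A, with activity in either direction scored relative to vehicle.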

Read-out in assay [18]: Apolipoprotein A-V (APOA5) gene, APOA5 (gene 116519)
Nature of the assay: LTEA_HepaRG_APOA5: Life Technologies and Expression Analysis (LTEA) Assay for Apolipoprotein A-V (APOA5) gene using HepaRG (AID 2283474). A digest of the protocol: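 Concentration-response of APOA5 expression in HepaRG: eight half-log doses to 100 uM, 48 h, qRT-PCR normalized to ACTB/GAPDH/POLR2A, bidirectional fitting with 0.5% DMSO as baseline.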

Read-out in assay [19]: adenosine kinase (ADK) gene, ADK (gene 132)
Nature of the assay: LTEA_HepaRG_ADK: Life Technologies and Expression Analysis (LTEA) Assay for adenosine kinase (ADK) gene using HepaRG (AID 2283471). The gist of the method: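 Following 48 h exposure of HepaRG cells in 0.5% DMSO (top concentration 100 uM, duplicate wells), ADK mRNA induction or suppression was measured by qRT-PCR, normalised to ACTB/GAPDH/POLR2A, and fitted bidirectionally relative to vehicle.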

In PubChem BioAssay (EPA / NIEHS) one finds outcome and AC50 data, which are given here for three molecules.

Each structure is given as a SMILES string. Active and inactive are the calls of the source. The calls were made as follows: active = hit-call score of the fitted dose curve at least 0.9, where 1 is the maximum; inactive = score below 0.9.

Broad substrate specificity ATP-binding cassette transporter ABCG2 (Homo sapiens), sequence (Q9UNQ0 whole entry, looked up): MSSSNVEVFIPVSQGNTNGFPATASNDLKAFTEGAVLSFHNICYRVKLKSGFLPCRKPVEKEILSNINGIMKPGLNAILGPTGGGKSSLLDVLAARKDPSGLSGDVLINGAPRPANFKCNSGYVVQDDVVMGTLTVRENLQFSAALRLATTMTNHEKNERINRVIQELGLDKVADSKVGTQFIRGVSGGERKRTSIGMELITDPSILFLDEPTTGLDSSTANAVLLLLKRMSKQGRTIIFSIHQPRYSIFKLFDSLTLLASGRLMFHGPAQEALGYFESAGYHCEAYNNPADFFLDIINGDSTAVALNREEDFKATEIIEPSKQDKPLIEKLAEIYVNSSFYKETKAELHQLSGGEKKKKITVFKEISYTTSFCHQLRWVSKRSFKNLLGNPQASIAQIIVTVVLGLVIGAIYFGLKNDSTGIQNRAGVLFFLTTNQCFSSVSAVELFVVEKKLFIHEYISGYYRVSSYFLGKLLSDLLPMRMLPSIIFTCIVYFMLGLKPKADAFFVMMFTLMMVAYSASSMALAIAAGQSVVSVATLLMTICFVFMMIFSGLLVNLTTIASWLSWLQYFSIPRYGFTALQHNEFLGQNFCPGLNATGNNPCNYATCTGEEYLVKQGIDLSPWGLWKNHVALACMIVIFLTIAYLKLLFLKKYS

With `Cc1cccc([N+](=O)[O-])c1`, the molecule was classed as inactive in [1], in assay [2], in assay [3], in assay [4], in assay [5] and in assay [6]. Further, the molecule was classed as inactive in assay [7], in assay [8], in [9], in assay [10], in assay [11] and in [12]. The molecule was called inactive in [13], in assay [14], in assay [15], in assay [16], in [17] and in assay [18].

On to `CCSC(=O)N(CC)C1CCCCC1`, for which the result in assay [1], in assay [2], in assay [3], in assay [4], in assay [5] and in [6] was inactive. The result in [7], in assay [8], in [9], in [10], in assay [11] and in [12] was inactive. Besides, the outcome in [13], in [14], in assay [15], in [19], in assay [16] and in [17] was inactive. For the same molecule, the molecule was classed as inactive in [18].

Regarding `O=C(O)C(F)(F)C(F)(F)C(F)(F)C(F)(F)C(F)(F)C(F)(F)C(F)(F)C(F)(F)F`, the molecule was classed as inactive in [1], in assay [2], in [7], in assay [11] and in assay [14]. Also, the AC50 in assay [3] was 74.6 µM (active); in assay [4], 50 µM (active); in [5], 75.3 µM (active); in assay [6], 16.8 µM (active); in assay [8], 90.4 µM (active); in [9], 82.7 µM (active). The AC50 in [10] is 50 µM (active); in [12] it was 90.4 µM (active); in assay [13], 50 µM (active); in assay [15] it was 76.3 µM (active); in [16] it was 78.4 µM (active); in [17], 50 µM (active). Further, the AC50 in assay [18] was 82 µM (active).
